Consider five molecules from PubChem BioAssay.

The source made the active and inactive calls.

Assay [1] is described as follows: small molecules captured by biotinylated probe aFSTL3 – biochemical, small-molecule microarray, fluorescence 635/667, stem cell growth factor project, primary screen (AID 1064).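 Also: measures binding of the biotinylated anti-FSTL3 antibody to printed compounds.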 The conditions noted are these: higher = more signal.
Assay [2] can be described thus: binders from COS7 lysate, DM2A8 probe, primary screen, torsin A project, cell lysate, small-molecule microarray, fluorescence 635/667 (AID 1065). The conditions noted are these: higher = more signal, COS7 lysate expressing mutant human TOR1A.
A short description of assay [3]: small molecules captured by biotinylated probe aFGF2 – biochemical, small-molecule microarray, fluorescence 635/667, stem cell growth factor project, primary screen (AID 1067).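 Also: measures binding of biotinylated aFGF2 protein to printed compounds on slides; z-score merges feature fluorescence and signal-to-noise across triplicate slides.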 As to conditions: higher = more signal.
A short description of assay [4]: small molecules captured by biotinylated probe aFGF10 – biochemical, small-molecule microarray, fluorescence 635/667, stem cell growth factor project, primary screen (AID 1071).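 Also: score merges 667 nm spot intensity and signal to noise from triplicate slides.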 The conditions noted are these: higher = more signal.
The target of assay [5] is Neurogenic locus notch homolog protein 2 (Homo sapiens) (UniProt Q04721). Description: small molecules binding Notch2 protein – biochemical, small-molecule microarray, 635 nm fluorescence, stem cell growth factors, primary screen (AID 1073). The conditions noted are these: higher = more signal.
For assay [6], the target named is Pro-neuregulin-1, membrane-bound isoform (Homo sapiens) (UniProt Q02297). The experiment in a line: small molecules binding neuregulin-1 protein – biochemical, small-molecule microarray, fluorescence 635/667, psychiatric disease protein project, primary screen (AID 1075).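 Also: score combines 667 nm spot fluorescence with signal to noise.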 As to conditions: NRG1 binding, 635 nm fluorescence, higher = more signal.
In assay [7] the test system is Neuregulin-1 EGF-like domain. Description: small molecules binding NRG1 EGF domain – biochemical, small-molecule microarray, 635 nm fluorescence, primary screen (AID 1081).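 Also: binding of the protein to compounds printed on small-molecule microarray slides.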 As to conditions: higher = more signal.
A short description of assay [8]: FRG1 expression reporter modulators in myotubes – cell-based, C2C12 myotubes, firefly/Renilla luciferase, luminescence, FRG1 inhibition for FSHD, primary screen (AID 1084). As to conditions: FRG1 promoter luciferase, higher = more signal, called active from +8 up or from −8 down.
The nature of assay [9]: small molecules captured by biotinylated probe aFST – biochemical, small-molecule microarray, fluorescence 635/667, stem cell growth factor project, primary screen (AID 1086).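 Also: score merges 667 nm fluorescence with signal-to-noise of each printed compound spot.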 As to conditions: higher = more signal.
A short description of assay [10]: binders of probe aHhip on microarray, primary screen, stem cell growth factor project, biochemical, small-molecule microarray, fluorescence 635/667 (AID 1087).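 Also: score merges spot fluorescence at 667nm with spot signal to noise ratio.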 The conditions noted are these: higher = more signal.
Assay [11] has as its system PRMT1 (protein arginine N-methyltransferase 1). Description: small molecules binding arginine methyltransferase PRMT1 – biochemical, small-molecule microarray, 635 nm fluorescence, primary screen (AID 1088).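 Also: binding of Prmt1 protein to compounds spotted on small-molecule microarray slides.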 As to conditions: higher = more signal.
A short description of assay [12]: growth effects on S. cerevisiae YJM789 – YJM789 clinical isolate, OD600, 24 h, basal, primary screen (AID 1089).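 Also: growth of clinical yeast isolate S. cerevisiae YJM 789 seeded 1000 cells per well; test concentration not given here.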 As to conditions: higher = more signal, called active from +8 up or from −8 down.
The nature of assay [13]: S. pombe growth modifiers, basal conditions – strain 972, OD600, 24 h, no modulator, primary screen (AID 1090).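 Also: basal condition with compound alone and no growth modifier present; test concentration not given here.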 The conditions noted are these: S. pombe 972 growth, higher = more signal, called active from +8 up or from −8 down.
A short description of assay [14]: budding yeast growth modifiers under rapamycin – strain BY4716, OD600, 96 h, primary screen (AID 1091). Also: test concentration not given here. The conditions noted are these: S. cerevisiae BY4716 + rapamycin, higher = more signal, called active from +8 up or from −8 down.
For assay [15], the target named is Torsin-1A-interacting protein 2 (Homo sapiens) (UniProt Q8NFQ8). The experiment in a line: small molecules binding lysate-expressed LULL1 – cell lysate, human LULL1 lysate, 635/667 nm fluorescence, primary screen (AID 1092).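 Also: probe is lysate of COS7 cells overexpressing human LULL1; score merges per-feature 667 nm fluorescence with signal-to-noise.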 The conditions noted are these: small-molecule microarray, hLULL1 lysate binding, 635 nm fluorescence; higher = more signal.
Assay [16] can be described thus: optical density change of DRC41 E. coli – strain DRC41, OD650, 24 h, E. coli filamentation project, primary screen (AID 1093).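 Also: MC1000 strain lacking acrAB efflux and sulA so SOS filamentation is blocked; test concentration not given here.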 The conditions noted are these: E. coli DRC41 growth, higher = more signal, called active from +8 up or from −8 down.
Assay [17] can be described thus: probe aLefty2 binding to arrayed compounds – biochemical, biotinylated probe, 635/667 nm fluorescence, primary screen (AID 1094).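 Also: score merges spot fluorescence near 667 nm with spot signal-to-noise ratio.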 As to conditions: small-molecule microarray, higher = more signal.
Assay [18] relates to Noggin (protein binding on small-molecule microarray). Description: small molecules binding Noggin protein – biochemical, 635/667 nm fluorescence, primary screen (AID 1095).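 Also: score merges 667 nm feature fluorescence with signal to noise over triplicate slides.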 The conditions noted are these: 635 nm fluorescence, higher = more signal.
For assay [19], the target named is Neurogenic locus notch homolog protein 3 (Homo sapiens) (UniProt Q9UM47). The experiment in a line: small molecules binding NOTCH3 protein – biochemical, 635/667 nm fluorescence, primary screen (AID 1096). The conditions noted are these: small-molecule microarray, 635 nm fluorescence, higher = more signal.
Assay [20] can be described thus: probe aEGFR binding to arrayed compounds – biochemical, biotinylated probe, 635/667 nm fluorescence, primary screen (AID 1097).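 Also: probe is a biotinylated anti-EGFR antibody binding compounds printed on slides; score combines fluorescence near 667 nm and signal to noise of each spot.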 As to conditions: small-molecule microarray, higher = more signal.

Neurogenic locus notch homolog protein 3 (Homo sapiens), sequence (Q9UM47 whole entry, looked up): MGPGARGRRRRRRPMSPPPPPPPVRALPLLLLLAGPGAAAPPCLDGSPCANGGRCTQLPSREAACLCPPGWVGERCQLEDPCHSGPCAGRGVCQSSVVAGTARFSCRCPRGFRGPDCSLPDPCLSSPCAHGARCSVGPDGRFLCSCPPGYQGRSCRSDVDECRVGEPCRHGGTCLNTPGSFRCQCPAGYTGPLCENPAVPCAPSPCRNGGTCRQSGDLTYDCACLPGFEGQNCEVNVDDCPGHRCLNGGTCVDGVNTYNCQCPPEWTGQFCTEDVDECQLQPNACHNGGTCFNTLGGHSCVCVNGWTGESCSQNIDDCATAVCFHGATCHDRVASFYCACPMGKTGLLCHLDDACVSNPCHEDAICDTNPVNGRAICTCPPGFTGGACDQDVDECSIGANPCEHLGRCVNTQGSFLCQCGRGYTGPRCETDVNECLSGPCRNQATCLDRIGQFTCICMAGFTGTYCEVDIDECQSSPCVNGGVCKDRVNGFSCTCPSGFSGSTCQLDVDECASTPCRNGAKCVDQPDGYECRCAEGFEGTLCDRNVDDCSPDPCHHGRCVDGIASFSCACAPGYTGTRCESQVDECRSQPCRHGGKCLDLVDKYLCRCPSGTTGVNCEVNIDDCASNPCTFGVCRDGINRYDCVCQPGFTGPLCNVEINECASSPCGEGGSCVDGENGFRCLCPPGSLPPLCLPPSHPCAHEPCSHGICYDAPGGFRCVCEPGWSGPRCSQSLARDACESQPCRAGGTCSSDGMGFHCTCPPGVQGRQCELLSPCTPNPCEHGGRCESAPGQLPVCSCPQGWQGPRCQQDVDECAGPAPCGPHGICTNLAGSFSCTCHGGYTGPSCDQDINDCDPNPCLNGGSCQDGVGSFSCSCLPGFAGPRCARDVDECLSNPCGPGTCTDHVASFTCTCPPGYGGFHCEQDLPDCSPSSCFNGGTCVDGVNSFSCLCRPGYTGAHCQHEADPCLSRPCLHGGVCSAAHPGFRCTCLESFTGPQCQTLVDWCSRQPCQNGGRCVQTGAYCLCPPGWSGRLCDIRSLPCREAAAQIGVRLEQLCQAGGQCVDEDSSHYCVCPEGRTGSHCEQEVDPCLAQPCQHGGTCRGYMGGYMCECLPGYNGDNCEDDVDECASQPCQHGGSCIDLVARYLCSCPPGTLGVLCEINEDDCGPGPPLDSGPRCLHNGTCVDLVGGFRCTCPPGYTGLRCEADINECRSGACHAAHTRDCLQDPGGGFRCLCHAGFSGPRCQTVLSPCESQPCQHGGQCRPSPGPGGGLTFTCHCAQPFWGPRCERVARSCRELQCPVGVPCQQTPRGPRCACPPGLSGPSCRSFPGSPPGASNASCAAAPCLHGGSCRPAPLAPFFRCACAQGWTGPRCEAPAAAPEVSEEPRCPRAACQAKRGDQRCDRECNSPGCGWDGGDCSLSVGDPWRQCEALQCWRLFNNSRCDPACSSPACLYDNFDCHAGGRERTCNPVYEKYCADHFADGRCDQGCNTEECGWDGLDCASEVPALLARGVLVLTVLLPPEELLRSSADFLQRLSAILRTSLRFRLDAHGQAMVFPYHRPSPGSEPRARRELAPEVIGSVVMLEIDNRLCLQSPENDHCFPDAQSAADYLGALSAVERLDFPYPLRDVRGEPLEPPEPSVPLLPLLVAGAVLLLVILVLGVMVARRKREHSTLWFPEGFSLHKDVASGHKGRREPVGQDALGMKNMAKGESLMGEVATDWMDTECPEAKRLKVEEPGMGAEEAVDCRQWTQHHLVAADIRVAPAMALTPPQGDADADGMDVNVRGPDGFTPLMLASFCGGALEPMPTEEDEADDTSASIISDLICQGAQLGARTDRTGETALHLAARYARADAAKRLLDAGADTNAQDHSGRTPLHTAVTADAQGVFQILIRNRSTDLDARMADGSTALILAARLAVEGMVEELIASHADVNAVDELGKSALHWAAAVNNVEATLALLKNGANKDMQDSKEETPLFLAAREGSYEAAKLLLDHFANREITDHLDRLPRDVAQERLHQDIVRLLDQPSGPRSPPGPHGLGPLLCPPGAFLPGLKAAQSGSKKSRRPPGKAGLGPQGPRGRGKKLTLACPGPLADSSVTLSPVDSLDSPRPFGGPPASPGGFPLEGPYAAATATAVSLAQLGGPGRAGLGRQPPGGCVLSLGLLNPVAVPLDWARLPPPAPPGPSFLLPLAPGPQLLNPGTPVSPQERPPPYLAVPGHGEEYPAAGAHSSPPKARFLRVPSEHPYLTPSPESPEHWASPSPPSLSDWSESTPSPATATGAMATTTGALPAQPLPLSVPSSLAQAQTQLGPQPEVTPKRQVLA
Torsin-1A-interacting protein 2 (Homo sapiens), sequence (Q8NFQ8 whole entry, looked up): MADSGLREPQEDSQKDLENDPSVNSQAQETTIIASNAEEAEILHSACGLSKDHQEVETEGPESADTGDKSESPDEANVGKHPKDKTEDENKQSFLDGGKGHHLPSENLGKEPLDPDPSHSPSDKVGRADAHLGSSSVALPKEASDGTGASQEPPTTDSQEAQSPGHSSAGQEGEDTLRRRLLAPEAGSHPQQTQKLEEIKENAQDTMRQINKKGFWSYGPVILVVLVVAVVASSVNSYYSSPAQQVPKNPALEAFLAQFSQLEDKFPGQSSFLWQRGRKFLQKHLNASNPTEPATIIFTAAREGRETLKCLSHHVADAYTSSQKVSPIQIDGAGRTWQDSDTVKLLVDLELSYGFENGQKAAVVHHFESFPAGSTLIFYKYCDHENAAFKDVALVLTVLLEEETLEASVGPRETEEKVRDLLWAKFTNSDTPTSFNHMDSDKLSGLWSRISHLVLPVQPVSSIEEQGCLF
Pro-neuregulin-1, membrane-bound isoform (Homo sapiens), sequence (Q02297 whole entry, looked up, the tested form may be a part, canonical isoform): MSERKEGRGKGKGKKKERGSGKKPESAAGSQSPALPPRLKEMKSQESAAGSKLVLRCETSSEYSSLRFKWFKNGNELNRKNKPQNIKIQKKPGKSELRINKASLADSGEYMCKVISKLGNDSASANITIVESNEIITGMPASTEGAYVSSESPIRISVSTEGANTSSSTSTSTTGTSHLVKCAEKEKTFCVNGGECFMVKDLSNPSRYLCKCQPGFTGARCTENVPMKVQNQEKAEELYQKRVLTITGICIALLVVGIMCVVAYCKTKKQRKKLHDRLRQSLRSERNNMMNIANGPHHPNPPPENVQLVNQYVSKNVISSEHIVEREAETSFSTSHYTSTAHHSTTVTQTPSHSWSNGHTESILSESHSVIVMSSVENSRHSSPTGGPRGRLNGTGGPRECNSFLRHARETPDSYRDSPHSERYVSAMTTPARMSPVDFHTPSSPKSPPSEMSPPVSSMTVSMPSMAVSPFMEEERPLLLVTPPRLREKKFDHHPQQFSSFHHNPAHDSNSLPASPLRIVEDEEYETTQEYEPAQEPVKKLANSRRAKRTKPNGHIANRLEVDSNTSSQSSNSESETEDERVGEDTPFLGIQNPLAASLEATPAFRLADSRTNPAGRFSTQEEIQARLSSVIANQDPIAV

On to `COCCOC(=O)N1C(=O)[C@@]2(c3cc(C#Cc4ccc(OC)cc4)ccc31)[C@H](c1ccc(OCCO)cc1)N1[C@H](c3ccccc3)[C@H](c3ccccc3)OC(=O)[C@H]1[C@@H]2C(=O)N1CCN(c2ncccn2)CC1`, for which the composite z-score in [1] is -0.144; in [2] it was 0.316; in [3], -0.0113; in assay [4], 0.397; in assay [5], 0.926; in assay [6], -0.318. Besides, the composite z-score in assay [7] came to 1.13; in assay [9] it was 0.736; in assay [10] it was 0.0176; in assay [11], 1.55; in assay [15] it was 1.55; in assay [17], 0.127. In addition, the values for the composite z-score in assay [18], in assay [19] and in [20] were 1.06, 1.08 and 0.178, respectively. In addition, the z-score in assay [8] is 0.598 (inactive); in assay [12] it was 2.92 (inactive); in assay [13] it was 2.3 (inactive); in [14], 7.54 (inactive); in [16], 0.468 (inactive).
As to `[N-]=[N+]=Nc1ccccc1[C@H]1OC(c2ccc(OCCCO)cc2)=N[C@@]1(CCS(=O)(=O)c1ccccc1)C(=O)NCC(O)CO` (stereo not given in full), the composite z-score turned out to be 0.408 in assay [1]; 0.652 in [2]; 0.0367 in [3]; 0.543 in [4]; 1.35 in assay [5]; 1.75 in assay [6]. Further, the composite z-score in assay [7] was 1.3; in [9], 1.1; in assay [10], -0.283; in assay [11] it was 0.976; in assay [15], 3.64; in [17], 0.207. In addition, the results for the composite z-score in assay [18], in assay [19] and in [20] were 0.108, 0.244 and -0.111, respectively. In addition, the z-score was 5.85 (inactive) in [8]; -0.733 (inactive) in assay [12]; -0.213 (inactive) in assay [13]; 0.803 (inactive) in assay [14]; -0.168 (inactive) in assay [16].
On to `CCCC=C(CCC)[C@@H](NC(=O)c1cccs1)c1ccc(C(F)(F)F)cc1`, for which the composite z-score in assay [1] was 0.251; in assay [2] it was 0.654; in assay [3], -0.0515; in assay [4] it was 0.383; in [5] it was 1.43; in assay [6] it was 0.393. The composite z-score was 0.729 in [7]; 1.46 in assay [9]; -0.132 in [10]; 1.03 in [11]; 0.109 in [15]; 0.291 in assay [17]. For the same molecule, the composite z-score was determined as 0.989 in assay [18], 1.09 in assay [19] and 0.315 in [20]. Further, the z-score in assay [8] was 2.26 (inactive); in assay [12] it was -0.522 (inactive); in assay [13] it was -2.1 (inactive); in assay [14], -0.851 (inactive); in assay [16] it was -0.649 (inactive).
As for `NC(=O)NCC#Cc1ccc2c(c1)[C@]1(C(=O)N2)[C@H](C(=O)Nc2nc3ccccc3s2)[C@H]2C(=O)O[C@H](c3ccccc3)[C@H](c3ccccc3)N2[C@@H]1c1ccccc1OCCO`, the composite z-score in assay [1] was 1.85; in [2], 0.407; in assay [3], 0.0863; in assay [4] it was 1.01; in assay [5], 1.03; in [6], 1.57. In addition, the composite z-score in assay [7] was 0.406; in assay [9] it was 1.39; in assay [10], -0.0478; in assay [11], 1.54; in [15], 3.85; in assay [17], -0.351. For the same molecule, the composite z-score was 1.61 in assay [18], 1.06 in assay [19] and 0.506 in assay [20]. Also, the z-score in assay [8] was 1.62 (inactive); in assay [12], 1.17 (inactive); in [13], 1.33 (inactive); in assay [14] it was 3.48 (inactive); in [16], 1.5 (inactive).
Regarding `CCCCCCc1nc(-c2ccc(OC)nc2)cc2c1[Si](C(C)C)(C(C)C)O[C@H]2c1ccccc1`, the composite z-score in assay [1] is -0.16; in assay [2], -0.0924; in assay [3], 0.0131; in assay [4], 0.0809; in assay [5], 0.144; in assay [6] it was -0.384. Moreover, the composite z-score in assay [7] is -0.821; in assay [9], -0.546; in assay [10], -0.146; in [11], 0.608; in assay [15] it was -0.4; in assay [17] it was -0.203. The composite z-score is 0.75 in assay [18], 0.783 in [19] and -0.0674 in [20]. Besides, the z-score was -0.566 (inactive) in assay [8]; 0.493 (inactive) in assay [12]; 0.993 (inactive) in assay [13]; -0.226 (inactive) in assay [14]; -0.995 (inactive) in assay [16].
